{
  "source": "PubChem BioAssay (Tox21)",
  "note": "Records with an inconclusive call do not appear. Where a call stands in place of a potency, no number is given. A number with no mark means an inactive call. Active and inactive are the calls of the source. Calls come from the whole dose curve; as a rule, active = well fitted activation curve with a large enough effect in the repeat runs; inconclusive = weak or mixed curves; inactive = flat fitted curve, though single readings scatter. Potency is the fitted concentration of half-maximal effect.",
  "data": [
    {"assay": "A CellTox Green Cytotoxicity Assay to monitor cytotoxicity in HepG2 cells - 8 hour (AID 1224890); note: nearly all actives have a fitted effect of over 45% in size", "settings": "CellTox Green fluorescence; series mostly up to 76.8 µM", "excerpt": "National Center for Advancing Translational Sciences [NCATS]\nNIH Chemical Genomics Center [NCGC]\nU.S. Environmental Protection Agency [EPA]\nNational Institutes of Environmental Health Sciences [NIEHS]\nNational Toxicology Program [NTP]\nCell-based models are critical for drug discovery. Determining the natural cytotoxic effects resulting from test compounds is an essential research activity. A CellTox Green Cytotoxicity Assay to monitor cytotoxicity in real time of continues cell culture during 40 hours of the compound treatment was used to screen Tox21 10K library compounds in HepG2 cells. CellTox Green Cytotoxicity Assay is a nonlytic, homogeneous, biofluorescent method to measure cytotoxicity in cell culture after experimental manipulation. The assay system uses a proprietary asymmetric cyanine dye that is excluded from viable cells but preferentially stains the dead cell's DNA. […] Viable cells produce no appreciable increases in fluorescence. Therefore, the fluorescence signal produced by the binding interaction with dead cell DNA is proportional to cytotoxicity.\nThe mixture of HepG2 cell suspension and reagents were dispensed at 600cells/6 ul/well in 1536-well tissue culture treated black solid bottom plates using a Multidrop dispenser. After the assay plates were incubated at a 37 C/5% CO2 incubator for 5 hours, 23 nL of compounds dissolved in DMSO, positive and negative controls was transferred to the assay plate by a pintool work station. The plates were incubated at 37 C for 40 hours. The fluorescence intensity were measured at 0h, 8h, 16h, 24h, 32h and 40h time points using ViewLux plate reader during compound treatment.", "values": [
      {"smiles": "CCCCCCCCCCOC(=O)c1ccccc1C(=O)OCCCCCCCCCC", "Potency": "inactive"},
      {"smiles": "ClCC(Br)CBr", "note": "(stereo not given)", "Potency": "inactive"},
      {"smiles": "C(=NC1CCCCC1)=NC1CCCCC1", "Potency": "inactive"},
      {"smiles": "CN1[C@@H]2CC[C@H]1CC(OC(=O)c1cc(Cl)cc(Cl)c1)C2", "note": "(stereo not given in full)", "Potency": "inactive"},
      {"smiles": "O=C(NC(=O)c1c(F)cccc1F)Nc1cc(Cl)c(Oc2ncc(C(F)(F)F)cc2Cl)c(Cl)c1", "Potency": "inactive"},
      {"smiles": "O=C1C(Cl)C(CCl)CN1c1cccc(C(F)(F)F)c1", "note": "(stereo not given)", "Potency": "inactive"},
      {"smiles": "C=C(C#N)CCC#N", "Potency": "inactive"},
      {"smiles": "CN1C[C@H](CNC(=O)OCc2ccccc2)C[C@@H]2c3cccc4c3c(cn4C)C[C@H]21", "Potency": "inactive"},
      {"smiles": "O=C1NCN(c2ccccc2)C12CCN(CCCOc1ccc(F)cc1)CC2", "Potency": "inactive"},
      {"smiles": "COC(N)=O", "Potency": "inactive"},
      {"smiles": "IC(I)=C(I)I", "Potency": "38.9 µM (active)"},
      {"smiles": "O=C(CBr)Nc1ccc(Cl)cc1C(=O)c1ccccc1F", "Potency": "inactive"},
      {"smiles": "O=C(Nc1ccccc1)Nc1cnns1", "Potency": "inactive"},
      {"smiles": "CCC(C)(NC(=O)c1cc(Cl)c(C)c(Cl)c1)C(=O)CCl", "note": "(stereo not given)", "Potency": "inactive"},
      {"smiles": "CC(C)(Cl)[N+](=O)[O-]", "Potency": "inactive"},
      {"smiles": "CCCCOC(=O)c1ccccc1C(=O)OCc1ccccc1", "Potency": "inactive"},
      {"smiles": "C=CC(=O)NCNC(=O)C=C", "Potency": "inactive"},
      {"smiles": "CCCCCCCCOC(=O)c1ccc(C(=O)OCCCCCCCC)c(C(=O)OCCCCCCCC)c1", "Potency": "inactive"},
      {"smiles": "CCCCN(N=O)C(=N)N[N+](=O)[O-]", "Potency": "inactive"},
      {"smiles": "C=CC(=O)OCC(C)C", "Potency": "inactive"},
      {"smiles": "O=NN1CCCCCC1", "Potency": "inactive"},
      {"smiles": "CCO[C@H]1O[C@@H]2OC3(C)CC[C@H]4[C@H](C)CC[C@@H]([C@H]1C)[C@@]24OO3", "Potency": "inactive"},
      {"smiles": "CC(=O)C(C)(C)C", "Potency": "inactive"},
      {"smiles": "O=C(NC(=O)c1c(F)cccc1F)Nc1ccc(OC(F)(F)C(F)OC(F)(F)F)c(Cl)c1", "note": "(stereo not given)", "Potency": "inactive"},
      {"smiles": "Cn1cc[n+](C)c1", "note": "(tested in a mixture with another compound)", "Potency": "inactive"},
      {"smiles": "C=CCOC(C)=O", "Potency": "inactive"},
      {"smiles": "COC(=O)C(Br)CBr", "note": "(stereo not given)", "Potency": "inactive"},
      {"smiles": "O=[Se]=O", "Potency": "inactive"},
      {"smiles": "CO[C@@H]1[C@H](OC(=O)NC(=O)CCl)CC[C@]2(CO2)[C@H]1[C@@]1(C)O[C@@H]1CC=C(C)C", "cytotoxicity increase": "-1.9% [at 15.8 µM]"},
      {"smiles": "Cc1cc(=O)[nH]o1", "Potency": "inactive"},
      {"smiles": "NCC(CC(=O)O)c1ccc(Cl)cc1", "note": "(stereo not given)", "cytotoxicity increase": "-2.04% [at 0.29 µM]"},
      {"smiles": "N#C/C(N)=C(/N)C#N", "Potency": "inactive"},
      {"smiles": "CCBr", "Potency": "inactive"},
      {"smiles": "CC1(C)[C@H](C=C(Cl)Cl)[C@@H]1C(=O)O[C@@H](C#N)c1cccc(Oc2ccccc2)c1", "Potency": "inactive"},
      {"smiles": "COc1ccc(-c2ccccc2)cc1NNC(=O)OC(C)C", "Potency": "inactive"},
      {"smiles": "[O-][Cl+]O", "Potency": "inactive"},
      {"smiles": "Cc1ccc2ccccc2c1", "Potency": "inactive"},
      {"smiles": "COc1c(C(C)(C)C)cc([N+](=O)[O-])c(C)c1[N+](=O)[O-]", "Potency": "inactive"},
      {"smiles": "c1cc2ccc3cccc4ccc(c1)c2c34", "Potency": "inactive"},
      {"smiles": "c1ccoc1", "Potency": "inactive"}
    ]}
  ]
}
